# The source made the active and inactive calls. Unless noted, the rule behind the calls is not given here.
# Experiments:
# [1] = qHTS profiling for inhibitors of Plasmodium falciparum (3D7) proliferation (AID 743322);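 note: infected erythrocytes exposed to compound for 72 h before lysis; 100% = DMSO vehicle wells and 0% = 0.29 µM artemisinin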; conditions: P. falciparum 3D7 proliferation; at 28.7 µM (top of the series) unless noted
# In short: (§1)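 Parasite DNA was quantified by SYBR Green I fluorescence (ex 485, em 535 nm) after overnight lysis in saponin/Triton buffer at room temperature. Cultures at 0.3% parasitemia and 2.5% hematocrit were first exposed to compound for 72 h at 37 C; signals were normalised to artemisinin (0.29 uM) and vehicle wells.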
# [2] = qHTS profiling for inhibitors of Plasmodium falciparum (DD2) proliferation (AID 743323); conditions: lower = more inhibition; at 28.7 µM (top of the series) unless noted
# In short: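 SYBR Green fluorescence (ex 485, em 535 nm) of lysed cultures gives parasite DNA content; wells normalized to artemisinin (0.29 uM) and DMSO controls. Infected red cells: 0.3% parasitemia, 2.5% hematocrit, 72 h, 37 C.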
# [3] = qHTS profiling for inhibitors of Plasmodium falciparum (HB3) proliferation (AID 743324; active = well fitted curve in the direction sought with a large enough effect; inactive = no such curve, though single readings can be large or run the other way;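 note: 100% = DMSO vehicle wells and 0% = artemisinin-treated control wells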); conditions: Plasmodium falciparum HB3 blood-stage proliferation; at 28.7 µM (top of the series) unless noted
# In short: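 SYBR Green fluorescence (485 ex/535 em) of lysed cultures, incubated overnight at room temperature in the dark, quantifies parasite DNA. Infected erythrocytes at 0.3% parasitemia and 2.5% hematocrit were exposed 72 h; values normalized to DMSO and 0.29 uM artemisinin controls.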
# [4] = qHTS profiling of the MIPE4 collection as inhibitors of Plasmodium falciparum (3D7) proliferation (AID 743344);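 note: scaled between DMSO vehicle wells and 0.29 µM artemisinin as full inhibition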; conditions: P. falciparum 3D7 in erythrocytes, SYBR Green DNA fluorescence, 72 h; at 28.5 µM (top of the series)
# In short: as §1
# [5] = qHTS profiling of the MIPE4 collection as inhibitors of Plasmodium falciparum (DD2) proliferation (AID 743345); conditions: P. falciparum Dd2 in erythrocytes, SYBR Green DNA, 72 h; at 28.5 µM (top of the series) unless noted
# In short: as §1
# [6] = qHTS profiling of the MIPE4 collection as inhibitors of Plasmodium falciparum (DD2) proliferation (Rep 2) (AID 743346); conditions: P. falciparum Dd2 in erythrocytes, SYBR Green DNA, 72 h; at 28.5 µM (top of the series)
# In short: as §1
# [7] = qHTS profiling of the MIPE4 collection as inhibitors of Plasmodium falciparum (HB3) proliferation (AID 743347);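 note: plate controls were DMSO vehicle wells for no effect and artemisinin wells for full effect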; conditions: P. falciparum HB3 in erythrocytes, SYBR Green DNA, 72 h; at 28.5 µM (top of the series)
# In short: as §1
# [8] = Immunotoxin (HA22) sensitization/mitigation study. Vehicle arm (PBS) (AID 1159510); note: potency is the fitted concentration of half-maximal effect
# [9] = High-throughput drug toxicity screening in the BPDCN cell line Gen2.2 (AID 1224824); conditions: Gen2.2 BPDCN cells; at 45.8 µM (top of the series);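 note: cells exposed to compounds for 48 h before reading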
# In short: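 Gen2.2 cells (500/well) in phenol red-free RPMI with 10% FBS were exposed to compounds for 48 h at 37 °C, 5% CO2. Viability was read by CellTiter-Glo luminescence and normalized to DMSO (100%) and 9.2 uM bortezomib (0%).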
# [10] = High-throughput drug toxicity screening in the BPDCN cell line Cal-1 (AID 1224825); conditions: Cal-1 BPDCN cell viability, qHTS; at 45.8 µM (top of the series)
# In short: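 Percent activity derived from CellTiter-Glo luminescence, scaling DMSO to 100% and 9.2 uM final bortezomib to 0%. BPDCN Cal-1 cells (500/well, RPMI plus 10% FBS) incubated with compounds 48 hours at 37C before reading.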
# [11] = Immunotoxin (SS1P) sensitization/mitigation study. Vehicle arm (DMEM) (AID 1159513); note: potency is the fitted concentration of half-maximal effect
structure (smiles),measurement,setting,value
Cc1ccccc1-n1c(Cn2cnc3c(N)ncnc32)nc2cccc(C)c2c1=O,remaining parasite growth % (stronger effect = lower value),[1],43.1%
same,"activity, percent of control",[2],37.6%
same,"remaining proliferation (% of control), lower = more inhibition",[3],24.9%
same,"parasite growth, % of DMSO control",[4],5.28%
same,"parasite growth remaining, % of DMSO control (lower = more inhibition)",[5],12.7%
same,"parasite growth, % of control (lower = inhibition)",[6],6.97%
same,"growth, % of control",[7],2.42%
same,Potency,[8],23500 nM (active)
same,"cell viability, % of control (lower = more cytotoxic)",[9],68.3%
same,viability (% of control),[10],9.3%
COc1cc2c(cc1OC)[C@@H]1C(=O)c3ccc4c(c3O[C@@H]1CO2)C=CC(C)(C)O4,Potency,[11],4180 nM (active)
COCCn1c2c([n+](Cc3cnccn3)c1C)C(=O)c1ccccc1C2=O,Potency,[11],3.7 nM (active)
CC(C)[C@]12O[C@H]1[C@@H]1O[C@]13[C@]1(O[C@H]1C[C@H]1C4=C(CC[C@@]13C)C(=O)OC4)[C@@H]2O,remaining parasite growth % (stronger effect = lower value),[1],103%
same,"activity, percent of control",[2],96.4%
same,"remaining proliferation (% of control), lower = more inhibition",[3],95.4%
same,Potency,[8],4.2 nM (active)
same,Potency,[11],7.4 nM (active)
CC(C)=CCCC(C)=CCCC(C)=CCSc1ccccc1C(=O)O,Potency,[11],inactive
Cc1cccc(-c2[nH]ncc2-c2ccc3ncccc3n2)n1,Potency,[11],inactive
CCCCN1CCC(CNC(=O)c2c3n(c4ccccc24)CCCO3)CC1,remaining parasite growth % (stronger effect = lower value),[1],91.7%
same,"activity, percent of control",[2],54.7%
same,"remaining proliferation (% of control), lower = more inhibition",[3],74.4%
same,"parasite growth remaining, % of DMSO control (lower = more inhibition)",[5],56.2%
same,"parasite growth, % of control (lower = inhibition)",[6],38.7%
same,"growth, % of control",[7],32.4%
same,Potency,[8],inactive
same,Potency,[11],inactive
Cn1cncc1[C@@](N)(c1ccc(Cl)cc1)c1ccc2c(c1)c(-c1cccc(Cl)c1)cc(=O)n2C,"parasite growth remaining, % of DMSO control (lower = more inhibition)",[5],33.3%
same,Potency,[8],11800 nM (active)
same,Potency,[11],20900 nM (active)
COc1cc(Nc2ncc3c(n2)-c2ccc(Cl)cc2C(c2c(F)cccc2OC)=NC3)ccc1C(=O)O,Potency,[11],inactive
CC(C)c1ccc(Cn2ccc3c4c(N)nc(NC5CC5)nc4ccc32)cc1,Potency,[8],3320 nM (active)
same,Potency,[11],935 nM (active)
Clc1ccc(-c2nc3sccn3c2C=NOCc2ccc(Cl)c(Cl)c2)cc1,Potency,[11],inactive
C=CCON=C(C[C@H]1O[C@@H]2O[C@]3(C)CC[C@@H]4[C@H](C)CC[C@@H]([C@H]1C)[C@@]24OO3)[C@H]1O[C@@H]2O[C@]3(C)CC[C@H]4[C@H](C)CC[C@@H]([C@@H]1C)[C@@]24OO3,remaining parasite growth % (stronger effect = lower value),[1],-1.46%
same,"activity, percent of control",[2],0.0103%
same,"remaining proliferation (% of control), lower = more inhibition",[3],0.0213%
same,"parasite growth, % of DMSO control",[4],21.6%
same,"parasite growth remaining, % of DMSO control (lower = more inhibition)",[5],7.38%
same,"parasite growth, % of control (lower = inhibition)",[6],16.3%
same,"growth, % of control",[7],64.2%
same,Potency,[8],16.6 nM (active)
same,Potency,[11],235 nM (active)
same,"cell viability, % of control (lower = more cytotoxic)",[9],19.7%
same,viability (% of control),[10],23.2%
C1=CCOCc2cc(ccc2OCCN2CCCC2)Nc2nccc(n2)-c2cccc(c2)OCC1,remaining parasite growth % (stronger effect = lower value),[1],105%
same,"activity, percent of control",[2],107%
same,"remaining proliferation (% of control), lower = more inhibition",[3],115%
same,Potency,[8],3720 nM (active)
same,Potency,[11],2640 nM (active)
Cc1cc(-c2nnc3n2CCCCC3)c(C)n1-c1ccc(F)cc1,Potency,[11],332 nM (active)
COC(=O)[C@@H](N)CCCN=C(N)N[N+](=O)[O-],"parasite growth, % of DMSO control",[4],91.3%
same,"parasite growth remaining, % of DMSO control (lower = more inhibition)",[5],94.8%
same,"parasite growth, % of control (lower = inhibition)",[6],82%
same,"growth, % of control",[7],92.1%
same,"cell viability, % of control (lower = more cytotoxic)",[9],113%
same,viability (% of control),[10],132%
NC(=O)c1ccc(N(C(N)=O)c2c(F)cccc2F)nc1-c1ccc(F)cc1F,Potency,[11],inactive
c1ccc(CCCN2CCN(CCOC(c3ccccc3)c3ccccc3)CC2)cc1,"parasite growth, % of DMSO control",[4],9.93%
same,"parasite growth remaining, % of DMSO control (lower = more inhibition)",[5],25.6%
same,"parasite growth, % of control (lower = inhibition)",[6],18.7%
same,"growth, % of control",[7],19.2%
same,"cell viability, % of control (lower = more cytotoxic)",[9],8.38%
same,viability (% of control),[10],5.14%
